Source: PubChem BioAssay (National Center for Advancing Translational Sciences (NCATS))
Hits are enriched below; roughly 9.5% of the tested compounds scored in any of these assays.
Pf growth 96h = P. falciparum growth inhibition at 96 hour, primary screen for plastid delayed-death inhibitors; P. falciparum luciferase reporter growth, 96 h; Potency, µM (doses to about 28.7 µM), inactives show top-dose activity change, negative = inhibition, usual class: inhibitors; 320,000 compounds, 6.9% hits; AID 504834; further: on the % scale 0 is the no-effect control and ±100 the full control effect
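Delayed-death screen, second-generation endpoint: infected erythrocytes, 2% hematocrit, 0.05% parasitemia final; 96 hours at 37 C, 5% CO2; luciferase detection reagent; luminescence decrease equals reduced growth.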
RE007 growth inh = less growth of the S. pombe RE007 Vpr strain; S. pombe RE007 Vpr strain, BacTiter-Glo ATP luminescence, 24 h; Potency, µM (titrated, usually from 92.2 µM), without a hit: at the highest dose activity change, negative = less growth, usual class: inhibitors; 360,000 compounds, 0.21% hits; AID 651644; active means well fitted falling curve with a large enough effect; inconclusive means small, poorly fitted or top-dose-only effect; inactive means no such curve, though single readings can be large or run the other way; further: on the % scale 0 is the no-effect control and ±100 the full control effect; nearly all actives have a fitted effect of over 50% in size
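Fission yeast strain RE007, carrying one chromosomally integrated HIV-1 vpr copy, was seeded at OD 0.01 in PMG+AL medium with 23 nL pinned compound. After 24 h at 30 °C and 99% humidity, viability was read by BacTiter-Glo luminescence.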
NS1 inh = blocks influenza NS1 protein function. Potency, µM (top dose mostly 46.1 µM), for the others: at the top dose activity, positive = more growth. 270,000 compounds, 0.4% hits; calls by dose curve; further: actives are rising curves; nearly all actives have a fitted effect of over 50% in size
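OD600 was taken as the measure of yeast growth restored by compound in an NS1-expressing S. cerevisiae strain. Cells had been washed out of glucose medium and diluted 1:100 into galactose -URA medium, pH 6.0.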
Pf growth 48h = P. falciparum growth inhibition at 48 hours (one generation); P. falciparum luciferase growth in erythrocytes, 48 h; Potency, µM (doses to about 28.7 µM), for inactives: at the highest dose activity change, negative = inhibition, actives largely listed as inhibitors; 310,000 compounds, 5.9% hits; AID 504832; further: on the % scale 0 is the no-effect control and ±100 the full control effect
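Firefly luciferase activity from engineered P. falciparum reports growth; inhibitors lower the luminescent signal. Cultures contained 2% hematocrit erythrocytes at 0.1% final parasitemia.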
SARS PLpro yeast = inhibitors of SARS-CoV papain-like protease in yeast; S. cerevisiae expressing SARS-CoV PLpro, growth rescue; Potency, µM (doses to about 32.9 µM), inactives show top-dose activity, positive = growth rescue, hits mostly activators; 330,000 compounds, 0.19% hits; calls by dose curve; further: 0% is about no effect; nearly all actives have a fitted effect of over 55% in size
An asterisk follows results filed as active; [ ] = another dose, or the depositor's remark. Unless noted, the call rests on the fitted dose curve; in most records, active means well fitted inhibition curve with a large enough effect; inconclusive means small, poorly fitted or top-dose-only effect, or another doubt; inactive means no such curve, though single readings can be large or run the other way. Potency means the concentration at half of the fitted maximal effect.

COc1cccc(/C=N/NC(=O)c2ccc(CN3c4cccc5cccc(c45)S3(=O)=O)cc2)c1 was read as Pf growth 96h 10µM*, RE007 growth inh 9%, NS1 inh 24%, Pf growth 48h -16% and SARS PLpro yeast -5%.
`O=C(COC(=O)c1cc(S(=O)(=O)N2CCCCC2)ccc1N1CCOCC1)c1ccc(F)cc1` gave Pf growth 96h -8%, RE007 growth inh 7%, Pf growth 48h inconclusive and SARS PLpro yeast 1%.
Screening C=CCNC(=S)NNC(=O)COc1ccc2cc(Br)ccc2c1 returned Pf growth 96h inconclusive, RE007 growth inh 3%, NS1 inh 7%, Pf growth 48h 68% and SARS PLpro yeast -4%.
Screening COc1ccc(C(O)(CCC(C)C)C(CN2CCOCC2)c2ccccc2)cc1 (stereo unspecified) returned Pf growth 96h -4%, RE007 growth inh -1%, NS1 inh 1%, Pf growth 48h 1.7µM* and SARS PLpro yeast -4%.
`CCOc1ccc(C(=O)NCc2ccncc2)cc1` gave Pf growth 96h 4.1µM*, RE007 growth inh -2%, NS1 inh 4%, Pf growth 48h 7% and SARS PLpro yeast -3%.
`CCCC(O)(c1ccccc1)C(CN1CCOCC1)c1ccccc1` (stereo unspecified) gave Pf growth 96h inconclusive, RE007 growth inh -1%, NS1 inh -4% and SARS PLpro yeast 1%.
`CCN1C(=O)[C@@H]2[C@@H](c3ccc(SC4CCCCC4)cc3)N3CCCC[C@@]3(C(=O)OC)[C@@H]2C1=O` gave Pf growth 96h 12µM*, RE007 growth inh -2%, Pf growth 48h inconclusive and SARS PLpro yeast 3%.
`CCCCCCCC/C=C\CCCCCCCC(=O)O` gave Pf growth 96h -13%, RE007 growth inh -6%[18.4 µM], NS1 inh 4%, Pf growth 48h 0% and SARS PLpro yeast 1%.
`CCC(CO)NCc1ccc(OCC(O)c2ccccc2)c(OC)c1` (stereo unspecified) gave Pf growth 96h -40%, RE007 growth inh 24%, NS1 inh inconclusive, Pf growth 48h -23% and SARS PLpro yeast 5%.
Screening O=C1c2ccccc2C(Nc2cccnc2)N1Cc1ccc2c(c1)OCO2 (stereo unspecified) returned Pf growth 96h 1.5µM*, RE007 growth inh -7%, NS1 inh -2%, Pf growth 48h -14% and SARS PLpro yeast -6%.
Screening COC(=O)c1ccc(NC(=O)c2sc3nc(-c4ccccc4)cn3c2C)cc1 returned Pf growth 96h 20%, RE007 growth inh inconclusive, NS1 inh -6%, Pf growth 48h inconclusive and SARS PLpro yeast 4%.
`COc1cccc(/C=N/NC(=O)c2cc(-c3cccn3C)n[nH]2)c1` gave Pf growth 96h 12µM*, RE007 growth inh -3%, NS1 inh 16%, Pf growth 48h inconclusive and SARS PLpro yeast -1%.
`O=C(COc1cccc2cccnc12)NNC(=S)Nc1ccccc1` gave Pf growth 96h 0.66µM*, Pf growth 48h -22% and SARS PLpro yeast 0%.
Screening CCOn1c(-n2nc(C)cc2C)nc2ccccc2c1=O returned RE007 growth inh 6%, NS1 inh 7%, Pf growth 48h -6% and SARS PLpro yeast -2%.
`Cc1occc1C(=O)NC1CCCc2ccccc21` (stereo unspecified) gave Pf growth 96h 6%, RE007 growth inh inconclusive, NS1 inh -64%, Pf growth 48h 13µM* and SARS PLpro yeast -18%.
Screening CCN(CC)Cc1nc2c(c(=O)[nH]1)C1(CCCC1)Cc1ccccc1-2 returned Pf growth 96h 12µM*, RE007 growth inh 4%, NS1 inh 6%, Pf growth 48h inconclusive and SARS PLpro yeast 7%.
CC(C)(C)c1ccccc1NC(=O)NC1CCN(Cc2c(F)cccc2Cl)CC1 was read as Pf growth 96h inconclusive, RE007 growth inh 4%, NS1 inh -4%, Pf growth 48h 7.4µM* and SARS PLpro yeast 1%.
